The results in this text go back to PubChem BioAssay (NCI).

The structures appear in SMILES notation. The panel holds about 83,000 compounds, 20% with a hit somewhere; the sample as a whole holds those more often.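 How to read the values: 0–100, growth inhibition (40 = 60% inhibited); 0, no net growth; -100 to 0, cell death (-40 = 40% of starting cells died; -100 = all dead).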 A number with no mark means an inactive call. The source made the active and inactive calls. Rule for the calls: active = growth percent below 10; inactive = the rest.

Test systems include SR leukemia; OVCAR-8 ovarian; OVCAR-5 ovarian; OVCAR-4 ovarian; SK-OV-3 ovarian; IGROV1 ovarian; OVCAR-3 ovarian; HS 578T breast; NCI/ADR-RES ovarian; T-47D breast; BT-549 breast; MDA-MB-435 melanoma; SW-620 colon; MCF7 breast; HCT-116 colon; HCC-2998 colon; KM12 colon; MDA-MB-468 breast; RPMI-8226 leukemia.
What all share (experiment): NCI-60 one-dose screen, 48 h (100 = growth as untreated, 0 = no growth, -100 = all killed)
Holding throughout (settings): 10 µM unless noted

`CCCCc1c(Nn2cnnn2)no[n+]1[O-]`: the growth in the test on SR leukemia is 36.9%; in the test on OVCAR-8 ovarian it was 42.1%; in the test on OVCAR-5 ovarian it was 83.2%; in the test on OVCAR-4 ovarian, 55%; with SK-OV-3 ovarian, 88.8%; in the test with IGROV1 ovarian, 35.8%. For the same compound, the growth is 51.4% in the test with OVCAR-3 ovarian; 58.6% in the test on HS 578T breast; 58.2% in the test with NCI/ADR-RES ovarian; 51.5% with T-47D breast; 49.4% with BT-549 breast; 46.5% with MDA-MB-435 melanoma. For the same compound, the growth in the test with SW-620 colon was 57.6%; with MCF7 breast, 24.5%; with HCT-116 colon, 38.2%; in the test on HCC-2998 colon it was 78.8%; with KM12 colon, 61.7%; with MDA-MB-468 breast, 49.3%.

Take `COc1ccc2[nH]cc(-c3cc(N)n4nc(-c5cn(C)c6ccccc56)cc4n3)c2c1`: the growth in the test with SR leukemia was 9.5% (active); in the test on RPMI-8226 leukemia, -18% (active); in the test with OVCAR-8 ovarian it was -95.6% (active); with SK-OV-3 ovarian, -84% (active); in the test with IGROV1 ovarian, -64.2% (active); with OVCAR-3 ovarian it was -43% (active). For the same compound, the growth is -7.76% (active) with HS 578T breast; -45.3% (active) with NCI/ADR-RES ovarian; -73.3% (active) in the test on T-47D breast; -75.2% (active) in the test with BT-549 breast; -81% (active) with MDA-MB-435 melanoma; -46.1% (active) with SW-620 colon. The growth with MCF7 breast is -82.2% (active); in the test with HCT-116 colon it was -85.9% (active); in the test with HCC-2998 colon, -81.3% (active); in the test on KM12 colon it was -69.9% (active); in the test on MDA-MB-468 breast it was -80.1% (active).

Consider `COc1ccc(C2(SCCNCc3cc(N(C)C)ccn3)c3ccccc3C=Cc3ccccc32)cc1`, for which the growth is -28.5% (active) with SR leukemia; 9.18% (active) with OVCAR-8 ovarian; 9.62% (active) in the test with OVCAR-5 ovarian; 43.7% in the test with OVCAR-4 ovarian; 36.5% in the test on SK-OV-3 ovarian; 40.8% in the test with IGROV1 ovarian. The growth with OVCAR-3 ovarian is 14.6%; in the test on HS 578T breast it was -3.79% (active); in the test with T-47D breast, 32.4%; in the test on BT-549 breast, 6.65% (active); in the test on MDA-MB-435 melanoma, -33% (active); in the test on SW-620 colon, 4.94% (active). For the same compound, the growth is -5.08% (active) in the test on MCF7 breast; 3.35% (active) with HCT-116 colon; -30.1% (active) in the test with HCC-2998 colon; 13.9% with KM12 colon; -46.9% (active) with MDA-MB-468 breast.

On to `COc1ccc(-c2nc3cc(C)ccc3n2CC(=O)N=Nc2c(O)[nH]c3ccccc23)cc1`, for which the growth in the test on SR leukemia was 0.97% (active); in the test on OVCAR-8 ovarian, -58.1% (active); in the test with OVCAR-5 ovarian, 13.8%; in the test with OVCAR-4 ovarian, -25.3% (active); in the test with SK-OV-3 ovarian it was 47.8%; with IGROV1 ovarian, 59.3%. The growth with OVCAR-3 ovarian is -33.8% (active); with HS 578T breast it was 4.27% (active); in the test on NCI/ADR-RES ovarian it was -47.1% (active); with T-47D breast, 28.9%; in the test with BT-549 breast, -63.2% (active); in the test on MDA-MB-435 melanoma, 12.4%. In addition, the growth in the test on SW-620 colon is 6.89% (active); with MCF7 breast, 20%; in the test on HCT-116 colon it was -95.1% (active); in the test on HCC-2998 colon, 26.8%; in the test on KM12 colon it was 14.1%; in the test with MDA-MB-468 breast, -0.636% (active).

In the case of `CCOC(=O)C(N=Nc1ccc(S(=O)(=O)N=C(N)N)cc1)C(C)=O` (stereo not drawn), the growth in the test with SR leukemia was 99.4%; in the test on OVCAR-8 ovarian, 104%; in the test on OVCAR-5 ovarian, 104%; in the test with OVCAR-4 ovarian, 105%; in the test on SK-OV-3 ovarian it was 138%; in the test with IGROV1 ovarian, 110%. Besides, the growth in the test with OVCAR-3 ovarian was 113%; in the test with HS 578T breast it was 111%; in the test with NCI/ADR-RES ovarian, 113%; with T-47D breast it was 105%; with BT-549 breast it was 113%; in the test on MDA-MB-435 melanoma, 105%. Moreover, the growth in the test with SW-620 colon was 102%; in the test with MCF7 breast, 97.9%; with HCT-116 colon, 109%; in the test on HCC-2998 colon, 120%; in the test on KM12 colon, 103%; in the test with MDA-MB-468 breast it was 92.9%.

Turning to `CC12CC[C@@H]3[C@]4(C)COC(c5c(F)cccc5F)O[C@@H]4CC[C@@]3(C)[C@@H]1CC(C1=CCOC1=O)O2` (stereo partly drawn), the growth in the test with SR leukemia is 55.6%; with OVCAR-8 ovarian it was 59.8%; with OVCAR-5 ovarian it was 85.6%; in the test on OVCAR-4 ovarian, 70.1%; in the test on SK-OV-3 ovarian it was 77.2%; with IGROV1 ovarian, 79.1%. Besides, the growth was 88.1% in the test with OVCAR-3 ovarian; 81.2% in the test with HS 578T breast; 59% in the test with NCI/ADR-RES ovarian; 55% in the test with T-47D breast; 48.3% in the test with BT-549 breast; 86.1% in the test with MDA-MB-435 melanoma. For the same compound, the growth with SW-620 colon was 100%; in the test with MCF7 breast it was 58.4%; in the test with HCT-116 colon, 49.1%; in the test on HCC-2998 colon, 76.7%; with KM12 colon it was 72.6%; with MDA-MB-468 breast, 52.1%.

For `O=C(NNc1ccccc1)n1c(=O)c2ccccc2c(=O)n1-c1ccccc1`, the growth is 80.8% with SR leukemia; 102% in the test on RPMI-8226 leukemia; 96.7% in the test on OVCAR-8 ovarian; 97.6% in the test with OVCAR-4 ovarian; 85.5% in the test with SK-OV-3 ovarian; 96.4% in the test with IGROV1 ovarian. Besides, the growth in the test with OVCAR-3 ovarian was 104%; in the test with T-47D breast it was 87.9%; in the test on BT-549 breast, 90%; in the test with MDA-MB-435 melanoma, 97.8%; in the test on MCF7 breast, 88.3%; with HCT-116 colon it was 79.2%. Besides, the figures for the growth with HCC-2998 colon, in the test on KM12 colon and with MDA-MB-468 breast were 108%, 93.3% and 99%, respectively.

Turning to `CCC(C)(C)c1ccc(OCCCCN2CCN(c3ccncc3)CC2)cc1`, the growth is -24.2% (active) in the test on SR leukemia; -31.3% (active) in the test with RPMI-8226 leukemia; 67% with OVCAR-8 ovarian; 56% with OVCAR-4 ovarian; 32.3% in the test on SK-OV-3 ovarian; 55.5% with IGROV1 ovarian. The growth in the test with OVCAR-3 ovarian is 51.1%; in the test with HS 578T breast, 20.2%; in the test with NCI/ADR-RES ovarian it was 59.7%; in the test with BT-549 breast it was 27%; in the test on MDA-MB-435 melanoma, 39.2%; in the test with SW-620 colon it was 2.87% (active). For the same compound, the growth with MCF7 breast is -23.1% (active); in the test on HCT-116 colon, 8.09% (active); in the test on HCC-2998 colon it was -5.55% (active); in the test with KM12 colon, 37.4%; in the test on MDA-MB-468 breast it was -67.2% (active).
